For 40 compounds, outcome and AC50 results are on record in PubChem BioAssay (EPA / NIEHS).

The source made the active and inactive calls. The calls were made as follows: active = hit-call score of the fitted dose curve at least 0.9, where 1 is the maximum; inactive = score below 0.9.

Read-out in this experiment: Lipoprotein lipase (LPL), LPL (gene 4023)
Description: LTEA_HepaRG_LPL: Life Technologies and Expression Analysis (LTEA) Assay for Lipoprotein lipase (LPL) using HepaRG (AID 2283515). The conditions noted are these: mRNA level, 48 h; actives raise or lower the signal. The protocol: LTEA_HepaRG is a cell based, multiplexed-readout assay that uses HepaRG, a human liver cell line, with measurements taken at 48 hours after chemical dosing on a 96-well plate.LTEA_HepaRG_LPL is one of 102 assay component(s) measured in the LTEA HepaRG cell culture assay. It is a marker of Steatosis.Data from the assay component LTEA_HepaRG_LPL was analyzed into 1 endpoint. This assay endpoint, LTEA_HepaRG_LPL, was analyzed with bidirectional fitting relative to DMSO as the negative control and baseline of activity. Using a type of inducible reporter, measures of mRNA induction for gain or loss-of-signal activity can be used to understand regulation of transcription factor activity. To generalize the intended target to other relatable targets, this assay endpoint is annotated to the esterase intended target family, where the subfamily is lipase.
A total of 1060 chemcials from the ToxCast library were tested in eight-point concentration-response experiments. Cell culture and cytotoxicity assays were conducted at Thermo Fisher Scientific's Custom Services facility (Madison, WI). A single lot of human HepaRG cells (Thermo Fisher Scientific, Frederick, MD) was used for the cell culture experiments. 96-well format collagen type I coated plates of human HepaRG cells were prepared using established methods. Briefly, cryopreserved HepaRG cells were thawed, plated at a density of approximately 100,000 cells/well in HepaRG Thaw, Plate, and General Purpose media (HPRG770, Thermo Fisher Scientific), and incubated for 48 hours. 0.5% DMSO was selected as vehicle control to balance the requisite need of DMSO in HepaRG cultures to maintain differentiation (for example, baseline metabolism, proportions of hepatocytes vs. cholangiocytes), while enabling further hepatic receptor pathway activation (for example, PXR and CAR) in response to chemical exposure. 48 hours after plating, the culture medium was replaced with HepaRG Serum-Free Incudtion Media. Cells were exposed to each test chemical in duplicate and maintained in CO2 incubators for another 48 hours. Chemical plates were thawed to room temperature and 200x concentrations of treatment groups were prepared. 8-point conentration-reponse curves were made with the highest exposure at 100 uM, followed by half-log dilutions, all in 0.5% DMSO. Each test plate contained variouse controls, induction positive controls (1mM phenobarbital), cytotoxicity positive controls ([…] aflatoxin B1), vehicle controls (0.5% DMSO), and total lysis controls (0.5% DMSO). Cell morphology images were taken using an Essen IncuCyte FLR automated microscope, with six 96-well plates imaged in about 24 minutes. Images were captured and exported and JPEG files. Spent culture media was transfered to black-well plates for the LDH assay, and remaining media was sorted at -80 C for later use. Cells were treated with RLT buffer and frozen until shipped for gene expression analysis. Total RNA was isolated from the cell suspension in 75 uL of Buffer RLT (Qiagen, Germantown, MD 20874) by Quintiles/Expression Analysis (Durham, NC) using a custom isolation procedure. Total RNA from each plate well was transferred to a preamplification plate. Fluidigm's 96.96 Dynamic ArrayTM (Fluidigm, Amsterdam, the Netherlands) technology was used for gene expression analyses by quantitative reverse transcription polymerase chain reaction (qRT-PCR, performed by Quintiles/Expression Analysis, Durham, NC)89. Standard TaqManTM Assays (Applied Biosystems/ThermoFisher Scientific, Foster City, CA) were used to assess the expression of 93 genes selected based on their selectivity and sensitivity to important hepatic receptors known to be modulated by environmental chemicals; importance in human hepatocyte functionality; and hepatotoxicity. […]
Consider `CCOP(=S)(OCC)SCCSCC`, for which the compound was classed as inactive.

With `CC1=NNC(=O)N(/N=C/c2cccnc2)C1`, the result was inactive. As to `Nc1c(Cl)cc([N+](=O)[O-])cc1Cl`, the AC50 was 15.5 µM (active).

In the case of `CCCCSP(=O)(SCCCC)SCCCC`, the AC50 is 68.5 µM (active). As for `CCCCOC(=O)c1ccccc1C(=O)O`, the outcome was inactive.

On to `CC(C)[C@H](C(=O)O[C@H](C#N)c1cccc(Oc2ccccc2)c1)c1ccc(Cl)cc1`, for which the call was inactive. Still for that read-out and setting: for `CON=C(C(=O)OC)c1ccccc1CON=C(C)c1cccc(C(F)(F)F)c1` the value was “inactive”. Same read-out and setting: as for `CCC(=NOC/C=C/Cl)C1=C(O)CC(C2CCOCC2)CC1=O` (stereo not given), the entry is “inactive”; as for `CNc1cnn(-c2cccc(C(F)(F)F)c2)c(=O)c1Cl`, “inactive”. For the compound `CNC(=O)ON=C(C)SC`, the result was inactive. On the same count and under the same terms, as for `CCC(=O)Nc1ccc(Cl)c(Cl)c1`, the entry is “inactive”; as for `CCOC(=O)COc1cc(-c2nn(C)c(OC(F)F)c2Cl)c(F)cc1Cl`, “inactive”; as for `CN(C)C(=O)Nc1cccc(C(F)(F)F)c1`, “inactive”.

Consider `CCCOCC(=Nc1ccc(Cl)cc1C(F)(F)F)n1ccnc1`, for which the AC50 is 12.8 µM (active). Consider `CCc1cnc(C2=NC(C)(C(C)C)C(=O)N2)c(C(=O)O)c1` (stereo not given), for which the outcome was inactive. Same read-out and setting: as for `CC(COc1ccc(Oc2ccccc2)cc1)Oc1ccccn1` (stereo not given), the entry is “inactive”; as for `CCCOc1nn(C(=O)NS(=O)(=O)c2ccccc2C(=O)OC)c(=O)n1C`, “inactive”; as for `CCc1cccc(CC)c1N(COC)C(=O)CCl`, “inactive”. Regarding `CC[C@H](C)[C@H]1O[C@]2(C=C[C@@H]1C)C[C@@H]1C[C@@H](C/C=C(\C)[C@@H](O[C@H]3C[C@H](OC)[C@@H](O[C@H]4C[C@H](OC)[C@@H](NC)[C@H](C)O4)[C@H](C)O3)[C@@H](C)/C=C/C=C3\CO[C@@H]4[C@H](O)C(C)=C[C@@H](C(=O)O1)[C@]34O)O2`, the AC50 is 12.1 µM (active).

Take `CC(Oc1cccc(Cl)c1)C(=O)O` (stereo not given): the outcome was inactive. `O=c1ccc(=O)[nH][nH]1`: the compound was called inactive. Still for that read-out and setting: for `CNC(=O)Oc1cccc2c1OC(C)(C)O2` the value was “inactive”; for `Nc1nc(N)nc(NC2CC2)n1`, “inactive”; for `C[N+]1(C)CCCCC1`, “inactive”.

In the case of `FC(F)C(F)(F)OCC(Cn1cncn1)c1ccc(Cl)cc1Cl` (stereo not given), the AC50 was 31.3 µM (active). As for `COP(=O)(OC)SCn1c(=O)oc2cc(Cl)cnc21`, the call was inactive.

Regarding `CC(=NC#N)N(C)Cc1ccc(Cl)nc1`, the compound was called inactive. For the compound `CSC1=N[C@@](C)(c2ccccc2)C(=O)N1Nc1ccccc1`, the AC50 was 26.9 µM (active). Turning to `CCOP(=O)(SC(C)CC)N1CCSC1=O` (stereo not given), the result was inactive. Regarding `C=C(C)[C@H]1Cc2c(ccc3c2O[C@@H]2COc4cc(OC)c(OC)cc4[C@@H]2C3=O)O1`, the AC50 is 2.16 µM (active).

As for `CCOP(=S)(Oc1cnc(C(C)(C)C)nc1)OC(C)C` (stereo not given), the outcome was inactive.

On to `CCCSP(=O)(OCC)Oc1ccc(Br)cc1Cl` (stereo not given), for which the result was inactive. On the same count and under the same terms, as for `CC(C)=CC1C(C(=O)OCN2C(=O)C3=C(CCCC3)C2=O)C1(C)C` (stereo not given), the entry is “inactive”. Still for that read-out and setting: as for `CC(C)N(C(=O)SCC(Cl)=C(Cl)Cl)C(C)C`, the entry is “inactive”; as for `CCOP(=O)(NC(C)C)Oc1ccc(SC)c(C)c1` (stereo not given), “inactive”. For `O=C(O)c1cc(Oc2ccc(C(F)(F)F)cc2Cl)ccc1[N+](=O)[O-]`, the AC50 was 12.6 µM (active). For the compound `C[Si](Cn1cncn1)(c1ccc(F)cc1)c1ccc(F)cc1`, the half-maximal activity concentration (AC50) is 50 µM (active). Consider `CSc1nc(NC(C)C)nc(NC(C)C)n1`, for which the compound was classed as inactive. Consider `C#CCC1=C(C)C(OC(=O)C2C(C=C(C)C)C2(C)C)CC1=O` (stereo not given), for which the compound was classed as inactive. Turning to `CCCCOC(=O)[C@@H](C)Oc1ccc(Oc2ccc(C#N)cc2F)cc1`, the AC50 is 40.4 µM (active).

What is called AC50 is the midpoint of the concentration-response curve, whichever way the signal moves.
